Source: PubChem BioAssay AID598 (SRMLSC, 2007)
The whole screen tested about 85,000 compounds, of which about 5,100 (6%) were called active.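 The calls were made as follows: active = viability at or below 40%; inactive = viability above 40%.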 For the sample, actives were picked, then their nearest neighbours and some compounds at random.

Assay: H69AR cell viability reduction – human, 86K library, primary screen (AID 598);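 also: multidrug resistant small cell line overexpressing MRP-1 efflux transporter; 100% = mean luminescence of untreated control wells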
Details: H69AR lung tumor viability, ATP luminescence, 72 h; at 10 µM; stronger effect = lower value

Row | SMILES | viability
1 | O=S(=O)(NCC1OCCc2ccccc21)c1ccccc1 (stereo not given) | 87.1% (inactive)
2 | CCc1c(-c2ccccc2)nc(N)c(C#N)c1-c1cccs1 | 36% (active)
3 | CCOC(=O)C1=C(CSc2nccn2C)NC(=O)NC1c1ccc(OC)cc1 (stereo not given) | 82.8% (inactive)
4 | O=C1CCCCC(=O)c2ccccc2N1 | 102% (inactive)
5 | CCC(C)NC(=O)CSC1=Nc2ccccc2C2=NC(CCC(=O)NCc3ccco3)C(=O)N12 (stereo not given) | 90.7% (inactive)
6 | COc1cc(C)c(C(C)C)cc1S(=O)(=O)n1ccnc1 | 101% (inactive)
7 | COc1ccc(N2CCN(Cc3ccc(Br)s3)CC2)cc1 | 65.6% (inactive)
8 | CC(C)CC(N=C1NC(C)(C)Cc2ccccc21)C(=O)O (stereo not given) | 108% (inactive)
9 | COC(=O)Nc1ccc(S(=O)(=O)N2CCN(CCN3C(=O)C4C5C=CC(C5)C4C3=O)CC2)cc1 (stereo not given) | 79.9% (inactive)
10 | COc1cccc2c1OCC1COc3c(c(=O)n(C)c(=O)n3C)C21 (stereo not given) | 94.9% (inactive)
11 | C=C(C)CSc1nc(N)c2c3c(sc2n1)CCC3 | 92.1% (inactive)
12 | COc1ccc(-n2c(SCC(=O)Nc3sc4c(c3C#N)CCCC4)nnc2-c2ccc(O)cc2)cc1 | 11.8% (active)
13 | COc1ccc(Br)cc1/C=N/n1c(C)nnc1C | 28.1% (active)
14 | CC(C)OC(=O)CN1C(=O)c2ccccc2C1=O | 98% (inactive)
15 | Cc1cc(NC(=O)CSc2nc(C(C)C)nc3sc4c(c23)CCC(C)C4)no1 (stereo not given) | 6.01% (active)
16 | CC(C)CNC(=O)CC(c1ccccc1)c1c(O)ccc2ccccc12 (stereo not given) | 92.8% (inactive)
17 | O=C(Nc1ccc2c(c1)CCC2)c1cccc(S(=O)(=O)N2CCN(c3ccc(F)cc3)CC2)c1 | 79.3% (inactive)
18 | CCCC(=O)N1c2ccccc2NC2=C(C(=O)CCC2)C1c1ccc(F)cc1 (stereo not given) | 92.9% (inactive)
19 | O=C1NC(c2cc3c(cc2Cl)OCO3)Oc2ccccc21 (stereo not given) | 32.9% (active)
20 | CCOC(=O)C1C(=O)NCC1c1ccccc1 (stereo not given) | 99.9% (inactive)
21 | COc1ccc(-c2oc(/N=C/N3CCCC3)c(C#N)c2-c2ccc(OC)cc2)cc1 | 99.1% (inactive)
22 | CC(C)Oc1ccc(Oc2ccc(C(F)(F)F)cn2)cc1 | 98.7% (inactive)
23 | C/C(=C\C(=O)c1cccnc1)Nc1ccc(C)c(C)c1 | 93.1% (inactive)
24 | Cc1nn(CC(=O)Nc2ccc3c(c2)nc(CN2CCCCC2)n3C)c(=O)c2ccccc12 | 104% (inactive)
25 | COc1ccc(CN2CN(C(C)C)CSC2=S)cc1 | 0.67% (active)

Row | SMILES | viability
26 | CC(=O)N1CCCc2cc(S(=O)(=O)CCC(=O)N3CCN(c4ccccc4)CC3)ccc21 | 86.6% (inactive)
27 | CCC(C)Sc1nc2c(c(=O)[nH]c(=O)n2C)n1CC(O)COc1cccc2ccccc12 (stereo not given) | 30.7% (active)
28 | CC(C)C(OC(=O)c1cccs1)C(=O)NC1CCCCC1 (stereo not given) | 101% (inactive)
29 | COc1ccc(Br)cc1CN1CCN(C(=O)c2cccc(OC)c2OC)CC1 | 70.4% (inactive)
30 | CC(=O)OC(C(=O)NC1CCCCC1)c1ccccc1 (stereo not given) | 92.1% (inactive)
31 | CCc1ccccc1NC(=O)CN(C)S(=O)(=O)c1ccc2c(c1)c(=O)n(C)c(=O)n2C | 88.5% (inactive)
32 | COc1cc(NS(=O)(=O)c2ccc(NC(C)=O)cc2)cc(OC)c1 | 90.3% (inactive)
33 | Cc1ccc(S(=O)(=O)NCCSC(C)(C)C)cc1 | 106% (inactive)
34 | COc1ccc(Nc2cc(=O)oc3ccccc23)cc1 | 18.4% (active)
35 | O=C(CN1CCOCC1)Nc1cc(Cl)ccc1Cl | 93.4% (inactive)
36 | COc1ccc(C2CC(=O)n3c(nc4ccccc43)S2)cc1OC (stereo not given) | 115% (inactive)
37 | COc1ccc(-c2nnc(SCc3cccnc3)o2)cc1 | 53.3% (inactive)
38 | COc1ccc(Nc2nc(=O)[nH]nc2C)cc1 | 95.5% (inactive)
39 | Cc1ccccc1-n1c(SCC(=O)NCc2cccs2)nnc1-c1ccncc1 | 89.8% (inactive)
40 | CCc1ccc(CNC(=O)C2CCCN(c3nc4ccccc4o3)C2)cc1 (stereo not given) | 92.4% (inactive)
41 | COc1ccc(Cl)cc1C(=O)NCc1cn(C)nc1C | 86.1% (inactive)
42 | COc1ccc(/C=C/C(=O)Nc2c(C)nn(C)c2C)cc1COc1ccc(Br)cc1 | 57.5% (inactive)
43 | Cc1cccc(-c2nc3c(c(SCC(=O)N4CCOCC4)n2)CCCC3)c1 | 70.3% (inactive)
44 | COC(=O)c1cccc(-n2[nH]nnc2=S)c1 | 87.1% (inactive)
45 | COc1ccc(C(C#N)N2N=C(C)CC2(C)C)cc1 (stereo not given) | 104% (inactive)
46 | N#Cc1c2c(c(N3CCN(CCO)CC3)n3c1nc1ccccc13)CCCC2 | 85.5% (inactive)
47 | CCCCCCC12CCC(C(=O)O)(CC1)CC2 | 79.3% (inactive)
48 | CCOC(=O)C1CSC(CC(=O)Nc2ccc(OCC)cc2)C(=O)N1 (stereo not given) | 86.6% (inactive)
49 | COc1ccc(NC(=O)c2ccc(OC)cc2)cc1 | 105% (inactive)
50 | CCCCNC(=O)CSc1nnc(-c2ccco2)n1C | 81.6% (inactive)

Row | SMILES | viability
51 | Cc1ccc(S(=O)(=O)NC(=O)N2CCCC(C)(C)C2)cc1 | 91% (inactive)
52 | CCCc1nnc(NC(=O)c2cccs2)s1 | 102% (inactive)
53 | CCOC(=O)c1nnn(-c2nonc2-n2cccc2)c1CN1CCC(C(=O)OCC)CC1 | 70.5% (inactive)
54 | CCOc1ccc(NC(=O)CN(C)CC(=O)Nc2cccc(Cl)c2C)cc1OCC | 48.5% (inactive)
55 | CCOC(=O)c1ccc2c(c1)nc(SCC(=O)NC(C)C)n2CC | 84% (inactive)
56 | O=C(NC1CCC(O)CC1)c1ccc(S(=O)(=O)NCc2ccco2)cc1 (stereo not given) | 96.7% (inactive)
57 | CCNC(=O)NC(=O)C(C)OC(=O)c1cc(S(=O)(=O)N2CCCCCC2)ccc1OC (stereo not given) | 84.3% (inactive)
58 | Cc1noc(NS(=O)(=O)c2ccc(N/C=C/C(=O)c3ccccc3)cc2)c1C | 76.1% (inactive)
59 | CCC(CC)C(=O)N1CC(=O)Nc2ccc(Br)cc2C1c1ccccc1 (stereo not given) | 87% (inactive)
60 | O=c1c2ccccc2nc(CSc2nnnn2-c2ccccc2)n1-c1ccccc1 | 15.1% (active)
61 | COc1ccccc1C(=O)n1nc(-c2ccccc2)nc1N | 90.3% (inactive)
62 | COCCNC(=O)Cn1cc(C(=O)c2cccs2)c2ccccc21 | 88.3% (inactive)
63 | CCOC(=O)c1nc(-c2ccc3c(c2)OCO3)[nH]c1C | 36% (active)
64 | COc1ccc(C2C(C(=O)N3CCN(c4ccc(OC)cc4)CC3)c3ccccc3C(=O)N2C)cc1 (stereo not given) | 32.2% (active)
65 | COc1ccc(C)cc1S(=O)(=O)Nc1cccc(Cl)c1Cl | 97.3% (inactive)
66 | Cc1cccc(N2CCN(C(c3ccc(N(C)C)cc3)c3nnnn3C(C)(C)C)CC2)c1C (stereo not given) | 83.3% (inactive)
67 | N#CCSc1nc2c(c(=O)n1Cc1ccccc1)C1(CCCC1)Cc1ccccc1-2 | 80.7% (inactive)
68 | Cc1cccc(N2CCN(C(=O)c3cc4c(=O)[nH]c5ccccc5c4n3C)CC2)c1C | 36% (active)
69 | Cc1nc(NNC(=O)c2ccccc2)cc(-c2ccccc2)n1 | 91.7% (inactive)
70 | Cc1cc(Oc2ccccc2)nc(N2CCOCC2)n1 | 94.1% (inactive)
71 | Cn1c(=N)n(CC(O)c2ccccc2)c2ccccc21 (stereo not given) | 80.7% (inactive)
72 | Cc1cc(NC(=O)CN2CCCC(C)C2)n(-c2nc3ccccc3s2)n1 (stereo not given) | 62.1% (inactive)
73 | Cc1ccc(C(C(=O)NC2CCCCC2)N(C(=O)c2csnn2)C2CC2)o1 (stereo not given) | 95.7% (inactive)
74 | N#C/C(=C(\O)CCl)c1nnc2n1CCCCC2 | 26.2% (active)
75 | CCCC(C)C(=O)Nc1ccc(NC(C)=O)cc1 (stereo not given) | 103% (inactive)

Row | SMILES | viability
76 | CCCCOc1ccc(Cl)cc1CSc1nncn1N | 94% (inactive)
77 | OC(C#CCN1CCOCC1)(c1ccccc1)C1CCCCC1 (stereo not given) | 79.2% (inactive)
78 | c1ccc(Nc2nc(N3CCOCC3)c3ccccc3n2)cc1 | 95.8% (inactive)
79 | Cc1cccc(-n2c(O)c(C=Nc3ccccc3N)c(=O)[nH]c2=O)c1 | 10% (active)
80 | CCCOc1ccccc1C1CC(=O)Nc2cc3c(cc21)OCO3 (stereo not given) | 25.9% (active)
81 | CCN(CC)C(=O)CC1(c2ccccc2OC)CCOC(C(C)C)C1 (stereo not given) | 86.8% (inactive)
82 | O=C(c1cccc(F)c1)N1CCC(O)(c2cccnc2)CC1 | 88.1% (inactive)
83 | COc1ccc(CC(=O)Nc2ccc(-c3nnc(-c4ccc(C)cc4)o3)cc2)cc1 | 2.28% (active)
84 | COC(=O)c1cccc(N(C(=O)c2ccco2)C(C(=O)NC2CCCC2)c2ccco2)c1 (stereo not given) | 32.4% (active)
85 | OC(COc1ccc2c(c1)CCC2)CN1CCN(c2cccc(Cl)c2)CC1 (stereo not given) | 75% (inactive)
86 | CCN(CC)S(=O)(=O)c1cccc(C(=O)Nc2ccccc2)c1 | 38.5% (active)
87 | CCC1CCCCN1CCCNC(=O)C1CCC(Cn2c(=O)[nH]c3ccccc3c2=O)CC1 (stereo not given) | 77.4% (inactive)
88 | CS(=O)(=O)n1nc(-c2ccccc2)nc1NCc1ccco1 | 96.7% (inactive)
89 | O=C(CSc1nnc(-c2cccs2)n1-c1ccccc1)N1CCN(C(=O)c2ccco2)CC1 | 81.3% (inactive)
90 | COc1cccc(N(CC(=O)NCCSc2ccccn2)S(C)(=O)=O)c1 | 95.5% (inactive)
91 | O=C(NCc1ccco1)C1(c2ccc(Cl)cc2)CCCC1 | 96.8% (inactive)
92 | CC(O)CN(Cc1ccc(Cl)cc1)CC(C)O (stereo not given) | 100% (inactive)
93 | CCCc1nc2ccccc2c(C(=O)OCc2nnc(-c3cc(OC)c(OC)c(OC)c3)o2)c1CC | 50.2% (inactive)
94 | COc1ccccc1CNS(=O)(=O)c1ccc(C)cc1 | 86.8% (inactive)
95 | CCOc1nc(-c2ccc(OC)cc2)ccc1-c1noc(-c2cc(OC)c(OC)c(OC)c2)n1 | 13.9% (active)
96 | CC(C)C(=O)Nc1c(C(=O)c2ccc(F)cc2)oc2ccccc12 | 83.5% (inactive)
97 | O=C1Nc2ccccc2C12Nc1ccccc1S2 (stereo not given) | 85.7% (inactive)
98 | Cc1ccccc1OCCC(=O)Nc1c(C)n(C)n(-c2ccccc2)c1=O | 91% (inactive)
99 | CCC(=O)Nc1ccc2c(c1)nc(CCN1CCN(C)CC1)n2C | 74.1% (inactive)
100 | CCC(C)c1ccc(O)c(/C=N/O)c1 (stereo not given) | 21.6% (active)
